# Reference: article PMC7862700, “An all-to-all approach to the identification of sequence-specific readers for epigenetic DNA modifications on cytosine”
# How the values were obtained:
# Assay in all cases: DAPPL (digital affinity profiling via proximity ligation, sequencing); 10 mM Tris-HCl pH 7.5, 50 mM NaCl, 1 mM DTT, 4% glycerol, room temperature, 30 min; GST-TFs on glutathione beads, 16-mer random dsDNA library, 0.1% formaldehyde crosslink after washing; high values mean tight binding
# FEV = target: T1, FEV (Homo sapiens, UniProt Q99581 1-238); details: protein: recombinant; tags: N-terminal GST; dsDNA, one strand shown
# T1 sequence: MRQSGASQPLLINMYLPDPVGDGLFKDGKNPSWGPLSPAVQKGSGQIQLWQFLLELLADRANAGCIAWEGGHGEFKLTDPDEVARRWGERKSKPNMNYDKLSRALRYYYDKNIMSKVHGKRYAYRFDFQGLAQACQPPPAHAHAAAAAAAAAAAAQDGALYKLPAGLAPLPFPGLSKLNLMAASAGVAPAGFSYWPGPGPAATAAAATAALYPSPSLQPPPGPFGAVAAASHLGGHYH
# Summary of the method: (§1)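 After expression in yeast as GST fusions, human transcription factors were bound to glutathione beads, DNA-barcoded and mixed with a tag-only sample. The pools were incubated with 200 nmole of a 16-mer random double-stranded DNA library in Tris/NaCl/DTT/glycerol buffer (30 min, room temperature), washed and crosslinked with 0.1% formaldehyde. Proximity ligation with BsaI/T4 ligase ran for 1 h at 37 °C, before PCR amplification and sequencing on an Illumina NextSeq500. Binding signal is a hexamer's read frequency for a factor divided by its frequency for the tag-only sample.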
# ETV5 = ETV5 (Homo sapiens, UniProt P41161 1-510); details: protein: recombinant; tags: N-terminal GST; dsDNA, one strand shown
# Summary of the method: as §1
# HSF1 = HSF1 (Homo sapiens, UniProt Q00613 1-529); details: protein: recombinant; tags: N-terminal GST; chain copies: 3; dsDNA, one strand shown
# Summary of the method: as §1
# SPIC = target: T2, SPIC (Homo sapiens, UniProt Q8N5J4 1-248); details: protein: recombinant; tags: N-terminal GST; dsDNA, one strand shown
# T2 sequence: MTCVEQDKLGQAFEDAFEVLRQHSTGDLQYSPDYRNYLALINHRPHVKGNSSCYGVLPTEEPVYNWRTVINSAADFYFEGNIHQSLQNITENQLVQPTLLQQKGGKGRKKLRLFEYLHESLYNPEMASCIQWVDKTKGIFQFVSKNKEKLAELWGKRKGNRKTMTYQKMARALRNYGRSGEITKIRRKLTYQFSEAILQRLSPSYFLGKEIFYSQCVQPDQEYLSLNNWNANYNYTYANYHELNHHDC
# Summary of the method: as §1
# ELF4 = ELF4 (Homo sapiens, UniProt Q99607 1-663); details: protein: recombinant; tags: N-terminal GST; dsDNA, one strand shown
# Summary of the method: as §1
# ELK4 = target: T3, ELK4 (Homo sapiens, UniProt P28324-2 1-405); details: protein: recombinant; tags: N-terminal GST; dsDNA, one strand shown
# T3 sequence: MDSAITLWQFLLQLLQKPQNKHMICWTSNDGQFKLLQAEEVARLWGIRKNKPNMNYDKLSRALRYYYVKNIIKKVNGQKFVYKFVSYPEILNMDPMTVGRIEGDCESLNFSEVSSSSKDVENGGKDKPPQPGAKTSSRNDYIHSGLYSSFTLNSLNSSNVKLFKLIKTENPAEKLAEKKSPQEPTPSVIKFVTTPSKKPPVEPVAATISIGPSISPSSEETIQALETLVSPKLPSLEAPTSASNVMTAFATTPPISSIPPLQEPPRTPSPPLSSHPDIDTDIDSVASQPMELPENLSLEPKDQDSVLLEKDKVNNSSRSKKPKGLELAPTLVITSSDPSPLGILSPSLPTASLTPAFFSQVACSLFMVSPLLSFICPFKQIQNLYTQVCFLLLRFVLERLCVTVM
# Summary of the method: as §1
# ETV2 = target: T4, ETV2 (Homo sapiens, UniProt O00321 1-342); details: protein: recombinant; tags: N-terminal GST; dsDNA, one strand shown
# T4 sequence: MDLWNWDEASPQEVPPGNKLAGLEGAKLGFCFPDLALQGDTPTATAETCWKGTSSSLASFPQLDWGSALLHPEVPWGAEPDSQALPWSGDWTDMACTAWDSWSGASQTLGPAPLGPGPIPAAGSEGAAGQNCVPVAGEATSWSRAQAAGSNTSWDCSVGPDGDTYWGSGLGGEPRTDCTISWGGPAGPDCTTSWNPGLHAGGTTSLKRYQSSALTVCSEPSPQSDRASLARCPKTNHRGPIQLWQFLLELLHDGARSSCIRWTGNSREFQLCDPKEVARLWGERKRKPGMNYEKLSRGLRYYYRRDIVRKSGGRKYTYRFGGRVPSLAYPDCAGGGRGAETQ
# Summary of the method: as §1
# ELF3 = target: T5, ELF3 (Homo sapiens, UniProt P78545 1-371); details: protein: recombinant; tags: N-terminal GST; dsDNA, one strand shown
# T5 sequence: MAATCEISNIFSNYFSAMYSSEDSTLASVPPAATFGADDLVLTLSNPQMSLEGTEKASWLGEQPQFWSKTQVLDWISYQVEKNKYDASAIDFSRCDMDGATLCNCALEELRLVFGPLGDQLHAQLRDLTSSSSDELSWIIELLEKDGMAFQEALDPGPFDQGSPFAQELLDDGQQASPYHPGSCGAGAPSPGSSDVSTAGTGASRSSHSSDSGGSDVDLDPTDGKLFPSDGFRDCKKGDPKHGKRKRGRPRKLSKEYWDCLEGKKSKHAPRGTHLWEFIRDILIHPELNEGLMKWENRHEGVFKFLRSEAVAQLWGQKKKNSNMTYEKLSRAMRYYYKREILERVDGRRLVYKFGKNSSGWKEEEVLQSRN
# Summary of the method: as §1
# CRX = CRX (Homo sapiens, UniProt O43186 1-299); details: protein: recombinant; tags: N-terminal GST; dsDNA, one strand shown
# Summary of the method: as §1
# ETV1 = ETV1 (Homo sapiens, UniProt P50549 1-477); details: protein: recombinant; tags: N-terminal GST; dsDNA, one strand shown
# Summary of the method: as §1
# Sequence of HSF1 (Q00613 whole entry): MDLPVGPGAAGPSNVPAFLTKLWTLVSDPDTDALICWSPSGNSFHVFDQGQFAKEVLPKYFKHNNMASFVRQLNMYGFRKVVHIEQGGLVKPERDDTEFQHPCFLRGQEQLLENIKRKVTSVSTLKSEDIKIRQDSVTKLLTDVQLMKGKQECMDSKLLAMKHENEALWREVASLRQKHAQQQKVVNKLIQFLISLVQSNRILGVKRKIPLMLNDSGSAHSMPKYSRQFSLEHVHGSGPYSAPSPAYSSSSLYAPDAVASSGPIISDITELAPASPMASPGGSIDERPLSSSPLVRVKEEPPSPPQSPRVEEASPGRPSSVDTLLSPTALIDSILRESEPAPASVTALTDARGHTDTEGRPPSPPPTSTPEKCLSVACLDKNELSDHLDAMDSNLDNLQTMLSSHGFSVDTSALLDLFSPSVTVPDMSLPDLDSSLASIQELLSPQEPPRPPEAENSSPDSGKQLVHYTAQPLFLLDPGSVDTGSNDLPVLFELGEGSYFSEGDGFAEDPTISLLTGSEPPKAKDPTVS
# Sequence of ELF4 (Q99607 whole entry): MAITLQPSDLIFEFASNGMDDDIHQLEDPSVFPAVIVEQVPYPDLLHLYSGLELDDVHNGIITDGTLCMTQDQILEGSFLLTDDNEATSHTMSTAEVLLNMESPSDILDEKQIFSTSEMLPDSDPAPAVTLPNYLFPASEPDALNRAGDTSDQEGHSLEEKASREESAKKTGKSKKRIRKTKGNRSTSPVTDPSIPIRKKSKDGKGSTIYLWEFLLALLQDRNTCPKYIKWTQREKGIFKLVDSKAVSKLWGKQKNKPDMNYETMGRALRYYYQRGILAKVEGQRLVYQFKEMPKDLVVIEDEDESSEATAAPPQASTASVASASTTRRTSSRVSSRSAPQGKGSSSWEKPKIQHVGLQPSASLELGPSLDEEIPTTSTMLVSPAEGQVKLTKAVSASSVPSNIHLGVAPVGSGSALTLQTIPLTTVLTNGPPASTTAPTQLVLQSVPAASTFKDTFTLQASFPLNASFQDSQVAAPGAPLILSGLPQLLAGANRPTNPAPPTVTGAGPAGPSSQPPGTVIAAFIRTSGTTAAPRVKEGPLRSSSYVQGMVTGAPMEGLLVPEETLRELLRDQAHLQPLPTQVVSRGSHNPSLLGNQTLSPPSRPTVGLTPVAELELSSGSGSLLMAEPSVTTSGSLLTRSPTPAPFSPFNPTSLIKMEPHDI
# Sequence of ETV5 (P41161 whole entry): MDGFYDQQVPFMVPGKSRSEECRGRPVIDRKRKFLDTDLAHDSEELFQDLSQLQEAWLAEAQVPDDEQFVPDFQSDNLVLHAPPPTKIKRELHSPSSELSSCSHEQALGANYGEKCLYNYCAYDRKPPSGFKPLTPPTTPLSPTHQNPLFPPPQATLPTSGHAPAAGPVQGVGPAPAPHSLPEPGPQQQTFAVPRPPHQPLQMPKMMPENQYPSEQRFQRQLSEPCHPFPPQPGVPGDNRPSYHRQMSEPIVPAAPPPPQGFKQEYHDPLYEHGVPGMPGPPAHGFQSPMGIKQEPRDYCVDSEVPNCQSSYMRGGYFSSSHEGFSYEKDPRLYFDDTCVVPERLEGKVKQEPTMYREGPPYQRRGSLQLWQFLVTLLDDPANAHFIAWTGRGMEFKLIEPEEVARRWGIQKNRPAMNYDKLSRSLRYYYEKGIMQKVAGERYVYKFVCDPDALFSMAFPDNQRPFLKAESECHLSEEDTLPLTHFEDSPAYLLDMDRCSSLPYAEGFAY
# Sequence of CRX (O43186 whole entry): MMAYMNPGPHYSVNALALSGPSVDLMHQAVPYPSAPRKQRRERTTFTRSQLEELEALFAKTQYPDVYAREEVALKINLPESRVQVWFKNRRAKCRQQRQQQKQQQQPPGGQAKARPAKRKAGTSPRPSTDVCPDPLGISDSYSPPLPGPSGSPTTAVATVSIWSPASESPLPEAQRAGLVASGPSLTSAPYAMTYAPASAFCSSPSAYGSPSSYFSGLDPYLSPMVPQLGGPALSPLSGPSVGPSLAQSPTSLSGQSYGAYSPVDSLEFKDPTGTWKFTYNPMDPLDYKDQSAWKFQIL
# Sequence of ETV1 (P50549 whole entry): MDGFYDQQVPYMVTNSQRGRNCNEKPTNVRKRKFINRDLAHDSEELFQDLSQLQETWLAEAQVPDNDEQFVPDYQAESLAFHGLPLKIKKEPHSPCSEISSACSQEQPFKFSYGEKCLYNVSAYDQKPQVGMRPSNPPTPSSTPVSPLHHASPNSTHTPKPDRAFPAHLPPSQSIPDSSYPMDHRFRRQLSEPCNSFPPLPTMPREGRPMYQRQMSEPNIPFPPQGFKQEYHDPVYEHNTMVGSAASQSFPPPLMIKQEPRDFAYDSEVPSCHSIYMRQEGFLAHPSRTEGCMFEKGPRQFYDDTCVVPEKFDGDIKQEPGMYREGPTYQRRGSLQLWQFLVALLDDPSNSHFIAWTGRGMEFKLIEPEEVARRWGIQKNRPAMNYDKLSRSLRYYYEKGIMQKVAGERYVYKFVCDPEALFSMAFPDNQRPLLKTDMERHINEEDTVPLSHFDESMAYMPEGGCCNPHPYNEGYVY
Sequence,binding signal (FEV),binding signal (ETV5),binding signal (HSF1),binding signal (SPIC),binding signal (ELF4),binding signal (ELK4),binding signal (ETV2),binding signal (ELF3),binding signal (CRX),binding signal (ETV1)
TTAACA,"1.13 fold enrichment (6-mer frequency, TF over GST control)","1.14 fold enrichment (6-mer frequency, TF over GST control)","1.65 fold enrichment (6-mer frequency, TF over GST control)","1.14 fold enrichment (6-mer frequency, TF over GST control)","1.18 fold enrichment (6-mer frequency, TF over GST control)","1.28 fold enrichment (6-mer frequency, TF over GST control)","1.23 fold enrichment (6-mer frequency, TF over GST control)","1.22 fold enrichment (6-mer frequency, TF over GST control)","2.34 fold enrichment (6-mer frequency, TF over GST control)","1.23 fold enrichment (6-mer frequency, TF over GST control)"
CTTCGA,"1.35 fold enrichment (6-mer frequency, TF over GST control)","1.4 fold enrichment (6-mer frequency, TF over GST control)","2.52 fold enrichment (6-mer frequency, TF over GST control)","1.42 fold enrichment (6-mer frequency, TF over GST control)","1.4 fold enrichment (6-mer frequency, TF over GST control)","1.3 fold enrichment (6-mer frequency, TF over GST control)","1.38 fold enrichment (6-mer frequency, TF over GST control)","1.42 fold enrichment (6-mer frequency, TF over GST control)","1.49 fold enrichment (6-mer frequency, TF over GST control)","1.35 fold enrichment (6-mer frequency, TF over GST control)"
TCACTT,"1.99 fold enrichment (6-mer frequency, TF over GST control)","1.75 fold enrichment (6-mer frequency, TF over GST control)","1.14 fold enrichment (6-mer frequency, TF over GST control)","1.62 fold enrichment (6-mer frequency, TF over GST control)","1.74 fold enrichment (6-mer frequency, TF over GST control)","1.74 fold enrichment (6-mer frequency, TF over GST control)","1.72 fold enrichment (6-mer frequency, TF over GST control)","1.62 fold enrichment (6-mer frequency, TF over GST control)","1.23 fold enrichment (6-mer frequency, TF over GST control)","1.67 fold enrichment (6-mer frequency, TF over GST control)"
ACTCTC,"1.42 fold enrichment (6-mer frequency, TF over GST control)","1.42 fold enrichment (6-mer frequency, TF over GST control)","1.55 fold enrichment (6-mer frequency, TF over GST control)","1.47 fold enrichment (6-mer frequency, TF over GST control)","1.49 fold enrichment (6-mer frequency, TF over GST control)","1.55 fold enrichment (6-mer frequency, TF over GST control)","1.39 fold enrichment (6-mer frequency, TF over GST control)","1.88 fold enrichment (6-mer frequency, TF over GST control)","1.31 fold enrichment (6-mer frequency, TF over GST control)","1.53 fold enrichment (6-mer frequency, TF over GST control)"
TTAAGC,"1.18 fold enrichment (6-mer frequency, TF over GST control)","1.12 fold enrichment (6-mer frequency, TF over GST control)","2.25 fold enrichment (6-mer frequency, TF over GST control)","1.19 fold enrichment (6-mer frequency, TF over GST control)","1.22 fold enrichment (6-mer frequency, TF over GST control)","1.15 fold enrichment (6-mer frequency, TF over GST control)","1.03 fold enrichment (6-mer frequency, TF over GST control)","1.1 fold enrichment (6-mer frequency, TF over GST control)","3.77 fold enrichment (6-mer frequency, TF over GST control)","1.11 fold enrichment (6-mer frequency, TF over GST control)"
AATGAT,"1.18 fold enrichment (6-mer frequency, TF over GST control)","1.14 fold enrichment (6-mer frequency, TF over GST control)","1.25 fold enrichment (6-mer frequency, TF over GST control)","1.1 fold enrichment (6-mer frequency, TF over GST control)","1.17 fold enrichment (6-mer frequency, TF over GST control)","1.25 fold enrichment (6-mer frequency, TF over GST control)","1.21 fold enrichment (6-mer frequency, TF over GST control)","1.17 fold enrichment (6-mer frequency, TF over GST control)","1.37 fold enrichment (6-mer frequency, TF over GST control)","1.07 fold enrichment (6-mer frequency, TF over GST control)"
CTACAT,"1.44 fold enrichment (6-mer frequency, TF over GST control)","1.45 fold enrichment (6-mer frequency, TF over GST control)","1.17 fold enrichment (6-mer frequency, TF over GST control)","1.51 fold enrichment (6-mer frequency, TF over GST control)","1.37 fold enrichment (6-mer frequency, TF over GST control)","1.33 fold enrichment (6-mer frequency, TF over GST control)","1.31 fold enrichment (6-mer frequency, TF over GST control)","1.28 fold enrichment (6-mer frequency, TF over GST control)","1.11 fold enrichment (6-mer frequency, TF over GST control)","1.41 fold enrichment (6-mer frequency, TF over GST control)"
